# From PubChem BioAssay (EPA / NIEHS)
# Calls of active or inactive are those of the source. The calls were made as follows: active = hit-call score of the fitted dose curve at least 0.9, where 1 is the maximum; inactive = score below 0.9.
# Read-out: Matrix Metallopeptidase 3 (MMP3), MMP3 (gene 4314)
# Test: BSK_BF4T_MMP3: BioMAP Diversity Plus: BF4T Assay for Matrix Metallopeptidase 3 (MMP3) Biomarker Activity (AID 2284271)
# Conditions: primary human bronchial epithelial cells with fibroblasts
# Summary of the method: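 Co-culture of human bronchial epithelial cells and dermal fibroblasts dosed 24 h; MMP-3 measured by ELISA, positive-direction fit versus DMSO. Cytotoxicity tracked by SRB total-protein staining (560 nm) in parallel cultures.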
row,SMILES,outcome
1,FC(F)C(F)(F)COCC1CO1 (stereo not given),inactive
2,FC(F)(F)C(F)(F)C(F)(F)C(F)(F)C(F)(F)C(F)(F)I,inactive
3,FC(F)(F)COC(OCC(F)(F)F)OCC(F)(F)F,inactive
4,OCCC(F)(F)C(F)(F)C(F)(F)C(F)(F)F,inactive
5,C[Si](C)(C)C(F)(F)C(F)(F)C(F)(F)F,inactive
6,FC(F)=C(F)C(F)(F)C(F)(F)C(F)(F)C(F)(F)C(F)(F)C(F)(F)F,inactive
7,O=S(=O)(O)CCC(F)(F)C(F)(F)C(F)(F)C(F)(F)C(F)(F)C(F)(F)F,inactive
8,NCC(F)(F)C(F)(F)C(F)(F)C(F)(F)F,inactive
9,OC(O)(C(F)C(O)(O)C(F)(F)F)C(F)(F)F,inactive
10,O=C(Cl)C(F)(F)C(F)(F)C(F)(F)C(=O)Cl,inactive

# Read-out: Tissue plasminogen activator (tPA), PLAT (gene 5327)
# Test: BSK_BF4T_tPA: BioMAP Diversity Plus: BF4T Assay for Tissue plasminogen activator (tPA) Biomarker Activity (AID 2284272)
# Conditions: primary human bronchial epithelial cells with fibroblasts
# Summary of the method: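 tPA level quantified by ELISA at 24 h post-treatment in bronchial epithelial/dermal fibroblast co-cultures, gain of signal scored against DMSO baseline. Parallel cultures stained with 0.1% SRB (560 nm) to flag overt cytotoxicity.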
row,SMILES,outcome
1,FC(F)C(F)(F)COCC1CO1 (stereo not given),inactive
2,FC(F)(F)C(F)(F)C(F)(F)C(F)(F)C(F)(F)C(F)(F)I,inactive
3,FC(F)(F)COC(OCC(F)(F)F)OCC(F)(F)F,inactive
4,OCCC(F)(F)C(F)(F)C(F)(F)C(F)(F)F,inactive
5,C[Si](C)(C)C(F)(F)C(F)(F)C(F)(F)F,inactive
6,FC(F)=C(F)C(F)(F)C(F)(F)C(F)(F)C(F)(F)C(F)(F)C(F)(F)F,inactive
7,O=S(=O)(O)CCC(F)(F)C(F)(F)C(F)(F)C(F)(F)C(F)(F)C(F)(F)F,inactive
8,NCC(F)(F)C(F)(F)C(F)(F)C(F)(F)F,inactive
9,OC(O)(C(F)C(O)(O)C(F)(F)F)C(F)(F)F,inactive
10,O=C(Cl)C(F)(F)C(F)(F)C(F)(F)C(=O)Cl,inactive

# Read-out: Plasminogen Activator Inhibitor-1 (PAI1), SERPINE1 (gene 5054)
# Test: BSK_BF4T_PAI1: BioMAP Diversity Plus: BF4T Assay for Plasminogen Activator Inhibitor-1 (PAI1) Biomarker Activity (AID 2284273)
# Conditions: primary human bronchial epithelial cells with fibroblasts
# Summary of the method: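 Co-culture of human bronchial epithelial cells and dermal fibroblasts exposed to compound for 24 h. PAI-1 measured by ELISA; activity fitted in positive direction versus DMSO. Parallel SRB staining assessed overt cytotoxicity.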
row,SMILES,outcome
1,FC(F)C(F)(F)COCC1CO1 (stereo not given),inactive
2,FC(F)(F)C(F)(F)C(F)(F)C(F)(F)C(F)(F)C(F)(F)I,inactive
3,FC(F)(F)COC(OCC(F)(F)F)OCC(F)(F)F,inactive
4,OCCC(F)(F)C(F)(F)C(F)(F)C(F)(F)F,inactive
5,C[Si](C)(C)C(F)(F)C(F)(F)C(F)(F)F,inactive
6,FC(F)=C(F)C(F)(F)C(F)(F)C(F)(F)C(F)(F)C(F)(F)C(F)(F)F,inactive
7,O=S(=O)(O)CCC(F)(F)C(F)(F)C(F)(F)C(F)(F)C(F)(F)C(F)(F)F,inactive
8,NCC(F)(F)C(F)(F)C(F)(F)C(F)(F)F,inactive
9,OC(O)(C(F)C(O)(O)C(F)(F)F)C(F)(F)F,inactive
10,O=C(Cl)C(F)(F)C(F)(F)C(F)(F)C(=O)Cl,inactive
